Screening data from PubChem BioAssay.
S1P3 antag: blocks the human S1P3 receptor; inhibition, % at 4.98 µM; CHO S1P3 NFAT-BLA reporter, FRET fluorescence, antagonist mode; 0.27% of 170,000 active; Q99500;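 active means inhibition above the plate cutoff, the mean inhibition of test wells on that plate plus 3 SD, cut at about 28% in these data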;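 further: cells challenged with S1P at its EC80 of 0.8 µM; blue over green emission ratio from cleaved BLA substrate after 4 h stimulation; 0% = S1P-stimulated wells and 100% = unstimulated DMSO-only wells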
Target sequence (Q99500 whole entry, looked up): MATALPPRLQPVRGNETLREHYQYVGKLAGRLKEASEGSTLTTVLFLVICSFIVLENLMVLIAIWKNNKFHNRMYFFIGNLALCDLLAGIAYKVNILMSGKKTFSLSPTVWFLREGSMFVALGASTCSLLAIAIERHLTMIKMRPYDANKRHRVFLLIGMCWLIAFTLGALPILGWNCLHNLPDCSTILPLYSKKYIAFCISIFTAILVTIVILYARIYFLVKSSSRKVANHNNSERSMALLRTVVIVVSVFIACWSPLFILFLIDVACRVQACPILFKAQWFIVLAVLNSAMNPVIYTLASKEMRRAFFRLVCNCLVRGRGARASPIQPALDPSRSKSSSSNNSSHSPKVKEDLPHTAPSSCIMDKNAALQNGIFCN
S1P4 antagonist: antagonists of human S1P4 receptor; AID 1510; 0.26% of 220,000 active; inhibition, % at 4.98 µM; O95977; S1P4-expressing cells, antagonist mode, reporter read-out; in the data active means inhibition above about 29%;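 further: 0% = wells stimulated with agonist and 100% = vehicle wells without agonist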
Hsp70 activator: transcriptional activators of Hsp70; HeLa Hsp70 promoter luciferase reporter, luminescence; scaled: vehicle 0, proteasome-inhibitor control 100%; activation, % at 10 µM; 0.04% of 200,000 active; AID 1203;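 active means activation above the mean across all tested compounds plus 3 SD, cutoff set per campaign, cut at about 5.5% in these data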;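 further: 100% = MG132 at 30 µM as the positive control and 0% = DMSO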
Ins promoter up: MIN6 insulin promoter up-regulation; AID 1625; 0.3% of 190,000 active; MIN6 insulin promoter-GFP reporter, high-content imaging; active compounds read high; z-score at 5 µM;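 active means z-score above 3 at 5 µM with at least 500 cells counted in the well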
S1P4 ag: agonists of human S1P4 receptor. S1P4-expressing cell line, agonist reporter assay. activation, % at 4.98 µM. 0.35% of 220,000 active. AID 1509; in the data active means activation above about 11%;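 further: 0% = DMSO vehicle and 100% = reference agonist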
INS promoter inh: TRM-6 insulin promoter activity inhibition; TRM-6 cells (human fetal islet line), insulin promoter-eGFP reporter, imaging; reporter expression induced with tamoxifen; inhibition, % at 2 µM; 0.9% of 130,000 active; AID 1273;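 active means inhibition above the mean plus 3 SD, with well images judged a real hit on visual review, cut at about 60% in these data, passing the limit was not always enough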
S1P4 agonist cf: confirmation of human S1P4 receptor agonists. S1P4 agonist cell-based reporter assay. shares compounds with S1P4 ag. 7% of 740 active. activation, % at 4.98 µM; in the data active means activation above about 12%;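 further: 0% = vehicle and 100% = full reference agonist response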
S1P1 ag: counter-screen for S1P4 agonists: agonists of human S1P1; S1P1 agonist cell-based assay, activation; activation, % at 4.98 µM; shares compounds with S1P4 ag; 4% of 740 active; in the data active means activation above about 21%;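 further: 0% = vehicle wells and 100% = reference agonist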
* hit, by the source's call; / = no result given. The list is not random: actives were taken first. Their share in the collection is about 1.5%.

SMILES	S1P3 antag	S1P4 antagonist	Hsp70 activator	Ins promoter up	S1P4 ag	INS promoter inh	S1P4 agonist cf	S1P1 ag
c1cncc(CSc2nnc3ccc(-c4ccco4)nn23)c1	-10.5	-4.8	-0.2	0.55	-0.4	/	/	/
COCCNC(=S)Nc1ccc2nsnc2c1	-20.6	-8.7	-0.3	0.35	11.7*	-17.6	-1.9	-6.5
Clc1ccc(N2N=C(c3cccs3)CC2c2ccco2)cc1 (stereo not given)	/	-3.6	0.2	0.1	14.1*	/	18.9*	55.2*
O=C(Cc1ccccc1)NNC(=O)c1cccs1	/	-9.6	-0.2	0.79	-0.6	/	/	/
CC(C)(C)c1cc2nc(N)nc(N)n2n1	-4.7	15.4	/	0.11	-0.1	/	/	/
COC(=O)c1c(-n2c(C)cc(C=O)c2C)sc2c1CCCC2	/	1.8	-0.5	/	12.0*	/	14.8*	-2.7
N#CC1=C(N)Oc2cc(N)ccc2C1C1CCCCC1 (stereo not given)	32.3	3.7	0.4	0.43	13.8*	-333.3	-1.4	-3.1
Cc1cc(C)c(S(C)(=O)=O)c(N(C)NC(=O)c2c(F)cccc2F)n1	-0.6	-19.0	-0.3	-0.27	0.2	0.0	/	/
CS(=O)(=O)N(CCc1ccccc1)CC(=O)N1CCCC1	3.0	1.6	/	0.3	21.1*	/	-1.7	-3.8
O=[N+]([O-])c1ccccc1N/N=C/c1cccc(O)c1O	-4.5	-10.4	/	-4.66	12.7*	/	-2.6	1.7
O=C(/C=C/c1ccc(-c2cccc([N+](=O)[O-])c2)o1)N1CCOCC1	6.4	8.4	/	-0.82	-1.5	/	/	/
CSc1cccc(CN2CCC(CO)(Cc3ccccc3)CC2)c1	3.5	11.1	-0.2	0.02	16.1*	/	-2.5	-5.6
O/N=C1\CCCC\C1=C/c1ccccc1	-0.8	1.9	0.1	0.21	-0.3	8.3	/	/
CCOC(=O)c1sc(NC(C)=O)nc1C	/	3.4	0.0	-0.02	-3.1	41.7	/	/
CCC(C)NCCCOc1ccc([N+](=O)[O-])cc1 (stereo not given)	5.3	8.1	-0.3	/	57.8*	16.7	-1.6	-8.4
Cc1ccc(OCC(=O)N/N=C2/SCC(=O)N2Cc2ccccc2)cc1	-2.7	-23.1	-0.2	-0.09	-0.1	2.6	/	/
CN(C)c1ccc(/C=N/NC(=O)Cn2nnc3ccccc32)cc1	-24.9	1.0	-0.1	0.77	0.6	-33.3	/	/
COc1ccc(OC(C)C(=O)Nc2ccccc2C(F)(F)F)cc1 (stereo not given)	5.1	-12.3	-0.1	0.02	86.0*	-9.1	-2.6	0.6
CCC1CCCCN1C(=O)c1cccc(S(=O)(=O)Nc2cc(C(F)(F)F)ccc2Cl)c1 (stereo not given)	-14.4	-11.6	-0.4	-0.04	1.4	-45.1	/	/
CN(C)C(=O)COC(=O)c1cccnc1Nc1ccccc1F	-24.4	-6.5	-0.2	0.79	0.0	-73.3	/	/
Cc1cc(C)nc(N2N=C(C(C)(C)C)CC2=O)n1	/	2.8	-0.6	-0.27	0.7	-51.9	/	/
COc1ccc(/C=N/NC(=O)Cn2nnc3ccccc32)cc1OC	0.3	-11.2	-0.1	2.58	132.2*	3.1	0.4	6.0
CCOc1ccc(-c2nnn(CC(=O)NCc3ccccc3)n2)cc1	-16.3	-8.3	-0.4	0.14	19.1*	5.6	-1.6	-5.6
CC(=O)Nc1ccc(S(=O)(=O)N(Cc2ccccc2)c2ccccc2F)cc1	-3.1	-8.7	-0.3	0.03	0.9	/	/	/
O=C(CSc1ccc(Cl)cc1)NCc1ccco1	-1.6	5.3	-0.4	-0.01	2.7	/	/	/
SMILES	S1P3 antag	S1P4 antagonist	Hsp70 activator	Ins promoter up	S1P4 ag	INS promoter inh	S1P4 agonist cf	S1P1 ag
CCOC(=O)c1sc(Nc2nc(OC)cc(OC)n2)nc1C	-6.9	5.9	-0.1	-0.28	64.2*	/	-2.2	-1.4
CC(C)n1c(=N)c(C(=O)NCCc2ccccc2)cc2c(=O)n3ccccc3nc21	-17.5	-14.3	-0.2	-0.52	17.6*	9.1	14.2*	35.8*
CCCN1C(=O)S/C(=C\c2ccc(N3CCOCC3)o2)C1=O	-7.7	9.7	0.0	/	-1.6	/	/	/
C=CCOC(=O)c1[nH]c2c(c1C)C(=O)CC(c1cc(OC)c(OC)c(OC)c1)C2 (stereo not given)	0.1	-6.0	-0.4	/	1.1	/	/	/
O=c1c2ccccc2nc(SCc2nc3ccccc3s2)n1CCCO	-9.0	-7.3	0.0	0.92	21.0*	/	-1.1	-6.8
Cn1cccc1/C=C1\CCc2ccccc2C1=O	-1.4	-12.2	-0.3	-0.11	38.6*	-53.3	-2.0	-6.9
Cc1c(Nc2c3ccccc3nc3ccccc23)c(=O)n(-c2ccccc2)n1C	-10.9	-2.6	/	-0.28	11.5*	/	-1.0	1.8
